Compound in the assay: Nc1nc2c(ncn2[C@@H]2O[C@H](COP(=O)(O)OP(=O)(O)OP(=O)(O)O)[C@@H](O)[C@H]2O)c(=O)[nH]1 [guanosine triphosphate]
In words: NP40-soluble protein abundance relative to vehicle (solubility fold change) (ratio); higher = more soluble protein in presence of GTP. On the procedure:
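Solubility proteome profiling in Jurkat crude lysate. Lysate was treated with Mg-GTP (0.1-10 mM) for 10 min at room temperature and 3 min at 37 °C, then solubilised with 0.8% NP40 and benzonase, followed by ultracentrifugation. Proteins were quantified by TMT10 LC-MS/MS; the value is the NP40-soluble abundance relative to the NP40-processed vehicle, from 3 independent experiments.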

± gives the standard deviation of the averaged measurements. The full data set covers some 5,400 targets. This sample favours those with the largest changes.

UniProt Q13496, sequence (Q13496 whole entry): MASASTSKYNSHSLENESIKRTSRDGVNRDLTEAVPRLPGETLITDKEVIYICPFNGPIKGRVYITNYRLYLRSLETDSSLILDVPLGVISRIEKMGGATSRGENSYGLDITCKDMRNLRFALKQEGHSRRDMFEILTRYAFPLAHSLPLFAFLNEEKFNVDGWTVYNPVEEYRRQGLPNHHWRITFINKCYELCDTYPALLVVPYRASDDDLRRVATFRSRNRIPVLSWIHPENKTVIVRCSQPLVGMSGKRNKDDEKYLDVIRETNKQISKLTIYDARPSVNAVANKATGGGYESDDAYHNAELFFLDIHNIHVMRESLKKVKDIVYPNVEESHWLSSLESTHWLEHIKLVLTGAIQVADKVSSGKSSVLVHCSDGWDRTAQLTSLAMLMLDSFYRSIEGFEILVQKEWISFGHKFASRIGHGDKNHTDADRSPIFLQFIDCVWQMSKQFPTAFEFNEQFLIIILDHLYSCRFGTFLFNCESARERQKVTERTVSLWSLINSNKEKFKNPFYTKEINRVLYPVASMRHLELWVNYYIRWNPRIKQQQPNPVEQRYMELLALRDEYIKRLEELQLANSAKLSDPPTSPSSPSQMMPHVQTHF
UniProt Q8TDZ2, sequence (Q8TDZ2 whole entry): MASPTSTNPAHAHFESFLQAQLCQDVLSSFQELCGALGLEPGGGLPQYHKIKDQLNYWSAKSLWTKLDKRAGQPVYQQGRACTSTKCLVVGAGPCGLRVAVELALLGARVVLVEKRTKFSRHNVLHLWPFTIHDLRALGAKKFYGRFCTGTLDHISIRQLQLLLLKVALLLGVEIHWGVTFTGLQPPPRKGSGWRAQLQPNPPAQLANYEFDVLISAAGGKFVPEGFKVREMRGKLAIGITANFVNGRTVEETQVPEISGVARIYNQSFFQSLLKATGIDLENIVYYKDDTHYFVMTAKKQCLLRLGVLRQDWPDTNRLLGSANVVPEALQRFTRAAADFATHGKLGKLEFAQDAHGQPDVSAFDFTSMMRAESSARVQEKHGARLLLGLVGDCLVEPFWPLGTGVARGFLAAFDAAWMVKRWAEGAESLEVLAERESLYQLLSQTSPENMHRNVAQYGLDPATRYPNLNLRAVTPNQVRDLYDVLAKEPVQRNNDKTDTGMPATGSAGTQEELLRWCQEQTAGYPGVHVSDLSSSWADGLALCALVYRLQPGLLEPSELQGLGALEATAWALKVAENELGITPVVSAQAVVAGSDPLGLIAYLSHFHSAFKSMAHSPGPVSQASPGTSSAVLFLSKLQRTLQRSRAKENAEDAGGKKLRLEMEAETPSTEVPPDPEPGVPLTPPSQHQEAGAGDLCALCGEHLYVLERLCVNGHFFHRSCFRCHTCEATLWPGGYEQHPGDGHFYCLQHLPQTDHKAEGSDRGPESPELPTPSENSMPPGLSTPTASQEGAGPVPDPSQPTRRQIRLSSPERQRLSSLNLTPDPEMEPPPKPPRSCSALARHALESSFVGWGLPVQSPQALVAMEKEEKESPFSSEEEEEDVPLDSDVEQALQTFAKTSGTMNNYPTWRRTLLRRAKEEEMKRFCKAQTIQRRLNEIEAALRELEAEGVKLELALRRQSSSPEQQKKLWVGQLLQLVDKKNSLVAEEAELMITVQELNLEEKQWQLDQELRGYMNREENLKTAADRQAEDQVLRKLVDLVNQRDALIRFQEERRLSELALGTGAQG
UniProt P63151, sequence (P63151 whole entry, one chain of several): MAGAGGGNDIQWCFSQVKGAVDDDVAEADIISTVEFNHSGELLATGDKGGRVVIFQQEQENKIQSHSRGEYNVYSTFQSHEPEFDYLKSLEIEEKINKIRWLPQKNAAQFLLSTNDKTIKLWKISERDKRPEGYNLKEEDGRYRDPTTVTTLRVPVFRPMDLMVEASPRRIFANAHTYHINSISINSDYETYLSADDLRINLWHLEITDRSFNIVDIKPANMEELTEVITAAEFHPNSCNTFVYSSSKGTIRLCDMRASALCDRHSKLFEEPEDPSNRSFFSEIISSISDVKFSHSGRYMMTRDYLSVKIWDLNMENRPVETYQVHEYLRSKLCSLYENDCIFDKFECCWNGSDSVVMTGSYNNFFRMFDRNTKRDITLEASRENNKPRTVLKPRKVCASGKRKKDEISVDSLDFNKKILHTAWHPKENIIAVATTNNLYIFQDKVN
UniProt Q14974, sequence (Q14974 whole entry): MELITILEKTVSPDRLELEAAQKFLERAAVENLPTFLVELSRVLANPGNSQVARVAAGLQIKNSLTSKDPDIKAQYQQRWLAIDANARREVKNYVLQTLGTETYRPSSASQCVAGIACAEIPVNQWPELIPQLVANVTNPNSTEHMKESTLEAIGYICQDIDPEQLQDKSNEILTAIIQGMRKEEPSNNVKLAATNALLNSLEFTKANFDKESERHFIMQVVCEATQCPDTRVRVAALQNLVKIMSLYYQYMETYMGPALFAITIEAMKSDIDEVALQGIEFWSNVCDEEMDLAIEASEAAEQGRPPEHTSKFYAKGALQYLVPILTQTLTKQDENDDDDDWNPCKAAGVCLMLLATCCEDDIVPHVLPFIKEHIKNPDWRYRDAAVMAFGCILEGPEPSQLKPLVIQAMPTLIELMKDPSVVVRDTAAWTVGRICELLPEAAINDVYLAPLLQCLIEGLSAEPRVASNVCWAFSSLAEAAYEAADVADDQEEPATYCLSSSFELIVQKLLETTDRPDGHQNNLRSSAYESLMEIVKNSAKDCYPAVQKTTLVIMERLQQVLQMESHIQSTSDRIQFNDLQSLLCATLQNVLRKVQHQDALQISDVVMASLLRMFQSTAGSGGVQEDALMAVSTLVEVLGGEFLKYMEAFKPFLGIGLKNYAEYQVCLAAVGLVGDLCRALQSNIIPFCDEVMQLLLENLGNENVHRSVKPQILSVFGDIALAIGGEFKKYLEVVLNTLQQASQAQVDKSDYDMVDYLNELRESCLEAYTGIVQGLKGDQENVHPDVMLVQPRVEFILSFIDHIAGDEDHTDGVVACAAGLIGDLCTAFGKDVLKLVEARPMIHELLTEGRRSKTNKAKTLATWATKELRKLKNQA
UniProt Q6P2E9, sequence (Q6P2E9 whole entry): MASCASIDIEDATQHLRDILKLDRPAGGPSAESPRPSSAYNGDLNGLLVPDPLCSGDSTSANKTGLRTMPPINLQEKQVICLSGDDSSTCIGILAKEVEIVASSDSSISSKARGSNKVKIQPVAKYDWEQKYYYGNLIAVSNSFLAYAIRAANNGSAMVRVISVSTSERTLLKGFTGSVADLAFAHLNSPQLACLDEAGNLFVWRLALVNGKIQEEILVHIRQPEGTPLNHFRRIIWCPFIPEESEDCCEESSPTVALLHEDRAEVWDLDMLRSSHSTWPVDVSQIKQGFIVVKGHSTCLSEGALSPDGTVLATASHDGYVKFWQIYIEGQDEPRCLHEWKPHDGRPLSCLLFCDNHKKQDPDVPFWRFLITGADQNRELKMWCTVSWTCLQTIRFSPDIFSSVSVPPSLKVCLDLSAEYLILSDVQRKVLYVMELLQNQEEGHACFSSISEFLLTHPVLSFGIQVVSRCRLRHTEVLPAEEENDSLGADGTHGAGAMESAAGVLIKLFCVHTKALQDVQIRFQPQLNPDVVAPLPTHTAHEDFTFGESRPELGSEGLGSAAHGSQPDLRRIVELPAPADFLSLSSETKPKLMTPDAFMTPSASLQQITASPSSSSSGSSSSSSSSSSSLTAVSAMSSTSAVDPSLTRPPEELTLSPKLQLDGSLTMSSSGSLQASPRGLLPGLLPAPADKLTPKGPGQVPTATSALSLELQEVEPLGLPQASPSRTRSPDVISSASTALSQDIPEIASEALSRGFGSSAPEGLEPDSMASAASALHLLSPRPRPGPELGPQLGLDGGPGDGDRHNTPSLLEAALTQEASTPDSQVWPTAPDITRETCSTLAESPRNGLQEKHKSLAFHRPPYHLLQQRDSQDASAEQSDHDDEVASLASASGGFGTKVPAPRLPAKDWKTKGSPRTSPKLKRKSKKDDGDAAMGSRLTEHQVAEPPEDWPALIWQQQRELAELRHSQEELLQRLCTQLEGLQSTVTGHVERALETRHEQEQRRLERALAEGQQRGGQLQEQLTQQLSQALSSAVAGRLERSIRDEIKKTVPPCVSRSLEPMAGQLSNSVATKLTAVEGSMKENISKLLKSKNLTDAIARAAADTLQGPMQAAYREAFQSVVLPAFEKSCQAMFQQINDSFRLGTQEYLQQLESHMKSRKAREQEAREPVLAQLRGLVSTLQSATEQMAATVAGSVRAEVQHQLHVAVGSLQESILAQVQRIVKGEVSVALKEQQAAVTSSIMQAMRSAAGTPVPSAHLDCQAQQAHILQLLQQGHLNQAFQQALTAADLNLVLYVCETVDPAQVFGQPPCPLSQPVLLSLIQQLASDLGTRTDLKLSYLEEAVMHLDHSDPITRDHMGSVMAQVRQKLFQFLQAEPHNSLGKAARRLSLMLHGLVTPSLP

KPNB1 (UniProt Q14974): the NP40-soluble protein abundance (concentration: 0.1mM) was found to be 0.986 ± 0.053; the NP40-soluble protein abundance (concentration: 0.5mM) is 0.988 ± 0.03; the NP40-soluble protein abundance (concentration: 1mM) stood at 1.01 ± 0.035; the NP40-soluble protein abundance (concentration: 2mM) was 0.989 ± 0.037; the NP40-soluble protein abundance (concentration: 4mM) came to 1.01 ± 0.041; the NP40-soluble protein abundance (concentration: 6mM) worked out at 0.993 ± 0.033. Also, the NP40-soluble protein abundance reads like this: (concentration: 8mM) 1 ± 0.033; (concentration: 10mM) 0.992 ± 0.028.

Consider MTM1 (UniProt Q13496), for which the NP40-soluble protein abundance (concentration: 0.1mM) amounted to 1.01 ± 0.078; the NP40-soluble protein abundance (concentration: 0.5mM) stood at 1.08 ± 0.088; the NP40-soluble protein abundance (concentration: 1mM) worked out at 0.961 ± 0.043; the NP40-soluble protein abundance (concentration: 2mM) was found to be 0.99 ± 0.076; the NP40-soluble protein abundance (concentration: 4mM) worked out at 0.933 ± 0.093; the NP40-soluble protein abundance (concentration: 6mM) came to 0.962 ± 0.093. Further, the NP40-soluble protein abundance is, setting by setting: (concentration: 8mM) 0.93 ± 0.057; (concentration: 10mM) 0.891 ± 0.087.

Take UniProt Q8TDZ2|Q8TDZ2-4: the NP40-soluble protein abundance runs as follows: (concentration: 0.1mM) 1.01 ± 0.056; (concentration: 0.5mM) 0.965 ± 0.069; (concentration: 1mM) 0.946 ± 0.021; (concentration: 2mM) 0.9475 ± 0.0091; (concentration: 4mM) 0.9237 ± 0.0088; (concentration: 6mM) 0.899 ± 0.019. Moreover, the NP40-soluble protein abundance came to 0.921 ± 0.016 (concentration: 8mM) and 0.879 ± 0.058 (concentration: 10mM).

For the target EDC4 (UniProt Q6P2E9), the NP40-soluble protein abundance (concentration: 0.1mM) stood at 0.984 ± 0.029; the NP40-soluble protein abundance (concentration: 0.5mM) was determined as 1 ± 0.037; the NP40-soluble protein abundance (concentration: 1mM) came out at 1.01 ± 0.045; the NP40-soluble protein abundance (concentration: 2mM) was found to be 1.01 ± 0.029; the NP40-soluble protein abundance (concentration: 4mM) was found to be 1.01 ± 0.039; the NP40-soluble protein abundance (concentration: 6mM) was found to be 1.02 ± 0.032. Further, the NP40-soluble protein abundance runs as follows: (concentration: 8mM) 1.02 ± 0.057; (concentration: 10mM) 1.04 ± 0.046.

In the case of UniProt P63151|E5RJV1, the NP40-soluble protein abundance reads like this: (concentration: 0.1mM) 0.983 ± 0.037; (concentration: 0.5mM) 1.02 ± 0.071; (concentration: 1mM) 0.934 ± 0.068; (concentration: 2mM) 0.931 ± 0.083; (concentration: 4mM) 0.955 ± 0.079; (concentration: 6mM) 0.887 ± 0.071. Moreover, the NP40-soluble protein abundance by setting is: (concentration: 8mM) 0.92 ± 0.016; (concentration: 10mM) 0.8766 ± 0.0055.
